Measured values: PubChem BioAssay AID624168 (Sanford-Burnham Center for Chemical Genomics, 2012)
Values joined by “and” are separate entries in the source; they are usually repeats but may differ in a detail not shown here. Equal values may be shown once. Out of some 360,000 compounds screened, about 800 (0.22%) were called active. For the sample, actives were picked, then their nearest neighbours and some compounds at random. Unmarked numbers belong to inactive results.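 Rule for the calls: active = activation of at least 8% versus controls, or a plate z-score of at least 8; inactive = the rest.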

Experiment: activators of alpha-DG glycosylation, primary screen, uHTS, Pro5-aDG cells, AlphaScreen (AID 624168);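 note: Pro5 are CHO cells carrying HIG-tagged alpha-DG that lacks glycosylation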
Details: alpha-DG glycosylation AlphaScreen (IIH6), at 10 µM, stronger effect = higher value, 0% Pro5, 100% B10-LARGE cell signal

Row | SMILES | activation
1 | CN(C)N1C(N)=C(C#N)C(c2ccc(Br)cc2)C2=C1CCCC2=O (stereo unspecified) | 0%
2 | CCOC(=O)c1cc2sccc2n1Cc1ccc(C#N)cc1 | 0%
3 | Cc1c(CCOC(=O)CC23CC4CC(CC(C)(C4)C2)C3)sc[n+]1Cc1ccc([N+](=O)[O-])cc1 | 0.1% and -0.2%
4 | COc1cc(-c2nnc(NC(=O)CS(=O)(=O)c3ccc(Cl)cc3)o2)cc(OC)c1OC | 0.5%
5 | CNC1(c2nnnn2-c2c(C)cccc2C)CCOC(C)(C)C1 (stereo unspecified) | 0.1%
6 | Cc1[nH][nH]c(=O)c1C(c1ccc(-c2ccc(Cl)cc2)o1)c1c(C)[nH][nH]c1=O | 0%
7 | Cc1ccc(S(=O)(=O)N2CCCCC2)cc1NC(=O)[C@@H]1CCCN1C(=O)c1cccs1 | 0.1%
8 | CN(O)C(=S)c1ccccc1 | -0.2%
9 | O=C1CC(c2cccc(Br)c2)C2=C(CCCC2=O)N1 (stereo unspecified) | 0%
10 | Cc1ccc(NS(=O)(=O)c2ccc(F)cc2)nc1 | -0.2%
11 | CN1CCN(S(=O)(=O)c2cccc(C(=O)Nc3sccc3C#N)c2)CC1 | 8.2% (active)
12 | CCOc1ccc(CCNC(=O)CCc2nnc3ccc(N4CCCC4)nn23)cc1OCC | 0.3%
13 | Cc1cc(=O)oc(C)c1C(=O)NC1CC(C)(C)NC(C)(C)C1 | -0.1%
14 | CCc1noc(C)c1C(=O)N1CCCSC1=Nc1ccccc1OC | -0.1%
15 | Cc1ccc(NS(=O)(=O)c2c(C)[nH]c(C)c2C(=O)N2CCCCC2)c(C)c1 | -0.1%
16 | O=C(N1CCCCC1)N1CCN(C(=O)N2CCCCC2)CC1 | -0.2%
17 | COc1c(C)cc(C(O)c2ncc(-c3cccc(C(F)(F)F)c3)[nH]2)cc1C (stereo unspecified) | 0.3%
18 | C[N+]1(CC(O)COc2ccccc2)CCN(C(=O)c2ccc([N+](=O)[O-])cc2)CC1 (stereo unspecified) | -0.2%
19 | COc1ccccc1OCC(=O)Nc1c2c(nn1-c1ccc(F)cc1)CS(=O)(=O)C2 | -0.1%
20 | CC(C)c1cc(Cn2c3ccccc3c(=O)n2C(C)Cn2cc(C3CC3)nn2)on1 (stereo unspecified) | 6.8% (active)
21 | COc1ccccc1N1CC(C(=O)Nc2nnc(SCC(=O)NCC3CCCO3)s2)CC1=O (stereo unspecified) | -0.1%

Row | SMILES | activation
22 | CN(C)C(=S)Nc1ccc(Br)cc1Cl | 0.1%
23 | CC(C)C(=O)NCC(c1cccs1)S(=O)(=O)c1ccc(F)cc1 (stereo unspecified) | 6.9% (active)
24 | COc1ccc(C)cc1NC(=O)CN(C)S(=O)(=O)c1ccc2c(c1)n(C)c(=O)c(=O)n2C | -0.2%
25 | COCCn1c(SCC(=O)c2[nH]c(C)c(C(C)=O)c2C)nc2ccccc2c1=O | 0%
26 | Cc1cc(C)c(S(=O)(=O)n2cc(C(C)C(N)C(=O)O)c3ccccc32)c(C)c1 (stereo unspecified) | -0.2%
27 | CCOc1cc(CNCCN(C)C)c(Cl)cc1OCC(=O)NCCc1ccccc1 | 0.7%
28 | Clc1cc(NC2CCCCC2)ncn1 | 0.2%
29 | O=C(CN(c1cc(C(F)(F)F)ccc1Cl)S(=O)(=O)c1ccccc1)NCc1cccnc1 | 0.2%
30 | O=C(NCc1ccc(F)cc1)C1CCN(C(=O)Nc2ccc(F)cc2)CC1 | -0.1%
31 | COc1ccc(C23NCCN2C(=O)c2ccccc23)cc1 (stereo unspecified) | -0.1%
32 | Cc1nn(-c2ccccc2)c2c1C(c1cccc([N+](=O)[O-])c1)N(c1ccccc1)C(=O)N2 (stereo unspecified) | -0.2%
33 | Cc1nn(Cc2ccc(Cl)cc2)c(Cl)c1/C=N/NC(=O)CNc1ccccc1F | 0.9%
34 | CCOc1ccc(C(=O)Nc2cccc(SC)c2)cc1 | 0.3%
35 | CN1CCCc2cc(C#N)c(=O)[nH]c21 | 0%
36 | COc1ccccc1N1CCN(C(=O)c2cc(-c3ccc(Br)cc3)on2)CC1 | 9.8% (active)
37 | O=C(CNCc1ccc(F)cc1)Nc1ccccc1-c1ccccc1 | 0.6%
38 | Fc1ccc(OCc2nn3c(Cn4nnc5ccccc54)nnc3s2)cc1 | 0.5%
39 | CC(NCc1ccccc1OC1CCCC1)c1ccccc1 (stereo unspecified) | 0.5%
40 | CC1=CCC2C(=O)N(c3cccc(C(=O)NC(C)c4ccccc4)c3)C(=O)C2C1 (stereo unspecified) | 0%
41 | COC(=O)c1ccc(C(=O)NC2CC(C)(C)Cc3c2cnn3-c2ccc(F)cc2)nc1 (stereo unspecified) | 0%
42 | COCCN(C(=O)C(C)C)c1nnc(-c2ccc(C(C)(C)C)cc2)s1 | 0.5%

Row | SMILES | activation
43 | Cc1ccc(CSc2ccc(S(=O)(=O)N3CCCCC3)cn2)cc1 | 0.2%
44 | Cc1ccc(C)c(C(=O)N2CCC(n3nccc3NC(=O)C3CC3)CC2)c1 | 0.3%
45 | CCc1[nH]nc(C(=O)N2CCCC(CNS(=O)(=O)c3cccs3)C2)c1C (stereo unspecified) | 0.1%
46 | N#Cc1cnn2cc(CCN3CCOCC3)c(-c3ccc(F)cc3)nc12 | -0.1%
47 | Cc1ccc(NC(=O)CN(C)CC(=O)Nc2cccc(F)c2)cc1[N+](=O)[O-] | 10% (active)
48 | COc1cc(OC)cc(C(=O)NC(=S)N2CCN(c3ccc(C(F)(F)F)cc3[N+](=O)[O-])CC2)c1 | 0.3%
49 | Cc1cccc(C)c1NC(=O)N1CC=C(n2c(=O)[nH]c3ccccc32)CC1 | 0.1%
50 | O=C(NCC1CCCCC1)NCC1CCCCC1 | -0.2%
51 | O=C(NCc1cccs1)C(=O)NCC1OCCCN1S(=O)(=O)c1ccc(F)cc1 (stereo unspecified) | 0%
52 | Cc1cc(C)c2[nH]c(=O)c(CN(Cc3ccccc3)C(=S)NCCCN(C)C)cc2c1 | 8.7% (active)
53 | CN1CCN(S(=O)(=O)c2cccc(C(=O)Nc3cccc(S(N)(=O)=O)c3)c2)CC1 | -0.1%
54 | Clc1ccc(-c2cc(C3CCNCC3)[nH]n2)c(Cl)c1 | 11.1% (active)
55 | Cc1ccc(OCC(O)CN2CCN(CC(O)COc3ccc(C)cc3Cl)CC2)c(Cl)c1 (stereo unspecified) | 3.9% (active)
56 | CCOc1ccccc1Nc1nnc(SCC(=O)NCC2CCCO2)s1 (stereo unspecified) | 5.2% (active)
57 | O=C(Nc1ccccc1F)c1cc(S(=O)(=O)N2CCCCC2)cs1 | 0%
58 | O=C(c1ccc(N2CCCC2=O)cc1)N1CCN(c2ccc(C(F)(F)F)cc2[N+](=O)[O-])CC1 | 7% (active)
59 | Cc1c(C(=O)N2CCCC2)c(S(=O)(=O)NCC(C)c2ccccc2)c(C)n1C (stereo unspecified) | -0.1%
60 | CCn1cc(CN2CCC(C(=O)Nc3cccc(-c4cccc(Cl)c4)c3)CC2)cn1 | 3.4%
61 | O=C(CCSCCc1ccccn1)Nc1nccs1 | -0.1%
